High-throughput results deposited in PubChem by The Scripps Research Institute Molecular Screening Center.
This is a sample that favours compounds with a hit; in the whole collection about 4.8% have one here.
ssDAF-12 act: S. stercoralis DAF-12 nuclear receptor activators, primary screen, cell-based, luminescence, HEK293, GRIP1 co-expression, lit1-tk-luc; Nuclear hormone receptor DAF-12 (Strongyloides stercoralis); HEK293 ssDAF-12/GRIP1 lit1-tk-luc reporter; % of 3 µM dafachronic acid response; activation, % at 6.8 µM; actives 1% (n = 370,000);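 active means activation above the mean over all tested compounds plus 3 SD, cut at about 0.9% in these data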;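 further: 0% = DMSO-only wells and 100% = 3 µM delta7-dafachronic acid wells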
SMARCA2 activ: SMARCA2 (BRM) function activators, primary screen, cell-based, luminescence, high throughput. MG213 cells, MMTV-luciferase reporter, dexamethasone, overnight. AID 652017, 2013. actives 1% (n = 370,000). activation, % at 9.1 µM; in the data active means activation above about 7.8%;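 further: 0% = vehicle wells and 100% = reference activator wells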
DAX1 inh-1: DAX1 (NR0B1) inhibitors on StAR promoter, primary screen, cell-based, luminescence, SF-1 (NR5A1), full-length DAX-1 | HEK293T StAR-luciferase reporter, SF-1/DAX-1 repression relief | inhibition, % at 6.8 µM | actives 1.1% (n = 370,000) | AID 652010, 2013;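 active means inhibition above the mean over all tested compounds plus 3 SD, cut at about 3.6% in these data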;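 further: 0% = DAX-1 cells with DMSO and 100% = cells lacking DAX-1 with DMSO; higher inhibition means more luminescence from relief of DAX-1 repression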
DAX1 inh-2: DAX1 (NR0B1) inhibitors, primary screen, cell-based, HEK293, Gal4-DAX1, luciferase luminescence | HEK293 Gal4-DAX1 luciferase reporter | inhibition, % at 6.75 µM | actives 0.99% (n = 340,000) | AID 504766, 2011;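 active means inhibition above the mean over all tested compounds plus 3 SD, cut at about 4.2% in these data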;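 further: 0% = DAX1-transfected cells with DMSO and 100% = empty-vector control cells with DMSO; inhibition shows as a rise in luminescence from relieved DAX1 repression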
Target sequence (P51843 207-470 limits assumed): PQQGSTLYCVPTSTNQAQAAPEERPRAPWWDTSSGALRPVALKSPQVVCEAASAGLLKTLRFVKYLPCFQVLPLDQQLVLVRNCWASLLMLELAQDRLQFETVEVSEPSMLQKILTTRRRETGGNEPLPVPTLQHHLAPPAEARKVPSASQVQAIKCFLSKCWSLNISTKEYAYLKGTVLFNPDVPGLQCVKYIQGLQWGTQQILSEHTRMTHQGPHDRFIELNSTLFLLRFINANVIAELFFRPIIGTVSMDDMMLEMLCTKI
hgDAF-12 ag: H. glycines DAF-12 receptor agonists, primary screen, cell-based, luminescence, HEK293, GAL4 fusion, UAS-luciferase; actives 1.8% (n = 370,000); AID 687014, 2013; activation, % at 6.8 µM; Nuclear hormone receptor DAF-12 (Heterodera glycines), GAL4 fusion; HEK293 GAL4-hgDAF12 UAS-luciferase reporter, agonist luminescence; normalized to butyrate control;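 active means activation above a cutoff set at the mean of all screened compounds plus 3 SD, cut at about 10% in these data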;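 further: 0% = DMSO wells and 100% = sodium butyrate wells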
hcDAF12 agonist: H. contortus DAF-12 nuclear receptor activators, primary screen, cell-based, luminescence, HEK293, lit1-tk-luc reporter; HEK293 hcDAF-12 lit1-tk-luc reporter; 0% DMSO, 100% Δ7-dafachronic acid; activation, % at 6.8 µM; actives 1.4% (n = 370,000); AID 652067, 2013;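 active means activation above the mean of all tested compounds plus 3 SD, cut at about 5.5% in these data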;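 further: 100% = response to 3 µM Δ7-dafachronic acid high control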
An asterisk follows results filed as active; nt = no result given.

SMILES	ssDAF-12 act	SMARCA2 activ	DAX1 inh-1	DAX1 inh-2	hgDAF-12 ag	hcDAF12 agonist
CCOc1ccc(N(Cc2ccc(C(=O)O)cc2)S(=O)(=O)c2ccc(C)cc2)cc1	1.5*	-2	-1	1	2	2
CCOC(=O)CC1(O)CSc2nc(N)cc(=O)n21 (stereo not given)	-1	0	0	nt	4	0
COC(=O)C1=C(C)N(Cc2ccc(C(F)(F)F)cc2)C(=NCc2cc(OC)c(OC)c(OC)c2)NC1c1cccc(Cl)c1 (stereo not given)	-1	-8	0	nt	0	0
C#CCN(CC=C)Cc1ccc(OC)cc1OC	-1	2	0	nt	-4	0
COc1ccccc1NC(=S)NNC(=O)c1ccccc1	0	3	2	1	11*	0
O=C(Nc1cccc(Cl)c1)O[C@@H]1CC[C@@]23CCCN2C(=O)CCC[C@H]3C1	-1	nt	nt	nt	-5	-2
C/C(=N/NC(=O)c1ccco1)c1cccc(NC(=O)c2ccc(C)s2)c1	0	6	2	2	12*	5
CC1(C)CC(NC(=O)c2ccc(Cl)cc2Cl)CC(C)(C)N1	-1	-2	0	3	-1	-3
